Test results from PubChem BioAssay (NCI).
Compounds without any hit were thinned out: in the full panel of roughly 83,000, 20% have a hit.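 Values shown are percent growth following 48 h exposure of cells in 96-well plates to a single concentration of compound; below 10 was considered active.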 Active and inactive are the calls of the source.

How the values were obtained:
Assay in all cases: NCI-60 one-dose screen, 48 h (100 = growth as untreated, 0 = no growth, -100 = all killed)
Conditions in all cases: 10 µM unless noted
NCI-H226 lung = system: NCI-H226 lung
NCI-H322M lung = system: NCI-H322M lung
HOP-62 NSCLC = system: HOP-62 NSCLC
NCI-H460 lung = system: NCI-H460 lung
HOP-92 NSCLC = system: HOP-92 NSCLC
NCI-H522 lung = system: NCI-H522 lung
A549/ATCC NSCLC = system: A549/ATCC NSCLC
786-0 renal = system: 786-0 renal
COLO 205 colon = system: COLO 205 colon

Measured: growth

CC/C(=C(\c1ccc(O)cc1)c1ccc(OCCN(C)CCN(C)C(=O)CCCCC(=O)c2c(C)[nH]c(/C=C3\N=C(c4ccc[nH]4)C=C3OC)c2C)cc1)c1ccccc1
inactive: NCI-H226 lung 90.5% | NCI-H322M lung 88.7% | HOP-62 NSCLC 81% | NCI-H460 lung 76.8% | HOP-92 NSCLC 63.4% | NCI-H522 lung 84.3% | A549/ATCC NSCLC 88.5% | 786-0 renal 103% | COLO 205 colon 91.3%

O=C(CN1CCN(c2cc3c(cc2F)c(=O)c(C(=O)O)cn3C2CC2)CC1)Nc1nc(-c2ccc(Cl)cc2)cs1
inactive: NCI-H226 lung 43.3% | NCI-H322M lung 28.1% | HOP-62 NSCLC 25.7% | 786-0 renal 29.1% | COLO 205 colon 63.2%
active: NCI-H460 lung 6.86% | HOP-92 NSCLC -5.35% | NCI-H522 lung 6.46%

O=C(O)c1ccc(=O)[nH]n1
inactive: NCI-H226 lung 107% | HOP-62 NSCLC 111% | NCI-H460 lung 112% | HOP-92 NSCLC 87.9% | NCI-H522 lung 106% | A549/ATCC NSCLC 116% | 786-0 renal 116% | COLO 205 colon 111%

C=C1C(=O)O[C@H]2[C@H]1CC/C(Cn1cc(Cn3ccc4cc(Cl)ccc43)nn1)=C\CC[C@@]1(C)O[C@@H]21
active: HOP-92 NSCLC -61.6% | NCI-H522 lung -76% | 786-0 renal -71.4% | COLO 205 colon -82.3%
inactive: NCI-H226 lung 61.4% | NCI-H322M lung 76.6% | HOP-62 NSCLC 75.7% | NCI-H460 lung 64.2%

O=C(CO[N+](=O)[O-])Nc1ccc(C(=O)/C=C/c2ccc(Cl)cc2)cc1
inactive: NCI-H226 lung 81.7% | NCI-H322M lung 71.5% | HOP-62 NSCLC 94.1% | NCI-H460 lung 84.9% | HOP-92 NSCLC 66.8% | NCI-H522 lung 38.7% | A549/ATCC NSCLC 67.6% | 786-0 renal 75% | COLO 205 colon 36.1%

CC[C@H](CO)Nc1nc(NCc2ccccc2)n2ncc(C(C)C)c2n1
inactive: NCI-H226 lung 10.3% | NCI-H322M lung 14.8% | A549/ATCC NSCLC 19.7%
active: HOP-62 NSCLC 3.3% | NCI-H460 lung 5.04% | HOP-92 NSCLC -8.83% | NCI-H522 lung 1.9% | 786-0 renal -2.74% | COLO 205 colon -27%

Cc1ccc(SCN2CCN(c3cccc(Cl)c3)CC2)cc1
inactive: NCI-H226 lung 80.9% | NCI-H322M lung 88.7% | HOP-62 NSCLC 114% | NCI-H460 lung 98.4% | HOP-92 NSCLC 89.7% | NCI-H522 lung 96% | A549/ATCC NSCLC 106% | 786-0 renal 94.8% | COLO 205 colon 115%

O=c1c2cccc3c(NC4CCCCC4)ccc(c32)c2nc3ccccc3n12
inactive: NCI-H226 lung 72% | NCI-H322M lung 82.3% | HOP-62 NSCLC 90.6% | NCI-H460 lung 34.7% | HOP-92 NSCLC 48.4% | NCI-H522 lung 61.5% | A549/ATCC NSCLC 66.5% | 786-0 renal 108% | COLO 205 colon 75.6%
